Hits are enriched below; roughly 1.1% of the tested compounds scored in any of these assays.
GPT2 inhibitor = inhibitors of human GPT2 alanine aminotransferase; Q8TD30; Recombinant GPT2, coupled pyruvate oxidase/HRP Amplex Red fluorescence; Potency, µM (titrated, usually from 57.7 µM), inactives show at the highest dose activity change, negative = inhibition, usual class: inhibitors; 100,000 compounds, 0.25% hits; AID 1671188; note: potency is the fitted concentration of half-maximal effect; nearly all actives have a fitted effect of over 60% in size
Target sequence (Q8TD30 whole entry, looked up): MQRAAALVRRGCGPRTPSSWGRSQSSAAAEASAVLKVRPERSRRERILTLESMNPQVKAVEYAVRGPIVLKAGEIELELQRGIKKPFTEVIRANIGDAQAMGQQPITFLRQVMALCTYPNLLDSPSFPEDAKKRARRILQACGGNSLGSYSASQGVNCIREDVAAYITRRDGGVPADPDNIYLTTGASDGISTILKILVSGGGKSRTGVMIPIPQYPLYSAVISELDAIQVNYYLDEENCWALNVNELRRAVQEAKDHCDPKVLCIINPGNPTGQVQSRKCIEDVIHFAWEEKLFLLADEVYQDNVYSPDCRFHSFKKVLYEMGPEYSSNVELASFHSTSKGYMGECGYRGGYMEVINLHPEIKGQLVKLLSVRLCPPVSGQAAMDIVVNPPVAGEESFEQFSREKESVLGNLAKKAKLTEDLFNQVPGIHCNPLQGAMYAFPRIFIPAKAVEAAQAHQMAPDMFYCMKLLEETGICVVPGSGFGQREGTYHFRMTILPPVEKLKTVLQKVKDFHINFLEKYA
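Fluorescence of coupled pyruvate oxidase/HRP/Amplex Red system (50uM Amplex, 30 min, dark) reports pyruvate formed by GPT2. Enzyme reaction: 10ng/uL GPT2, 2mM L-alanine, 250uM a-KG, 30 min room temperature, pH 7.5; 50uM AOA control.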
IP6K1 inhibitor = inhibitors of human IP6K1 | Q92551 | IP6K1 kinase, ADP-Glo luminescence, 2 h; active compounds read low | activity change, % (series mostly up to about 58 µM) | 140,000 compounds, 0.81% hits; in the data active = activity change below about -25%
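ADP-Glo luminescence measures ADP made by human IP6K1 during a 2 h RT reaction with ATP/IP6 (mix at 1.3 mM/130 uM); top library doses 57.5 and 19.1 uM final.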
SNCA expr inh = SNCA gene expression inhibition. Potency, µM (series often up to 57.2 µM), inactives show at the top dose activity change, negative = inhibition, hits mostly inhibitors. HEK-293 SNCA-luciferase knock-in, luminescence, 24 h. 140,000 compounds, 0.17% hits;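 note: potency is the fitted concentration of half-maximal effect; plate controls were DMSO cells for no effect and cell-free wells for full effect; nearly all actives have a fitted effect of over 45% in size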
SNCA viab count = cell viability loss counter-screen. Potency, µM (highest dose often 57.1 µM), for inactives: at the top dose activity change, negative = cytotoxicity, hits mostly cytotoxic. 150,000 compounds, 0.12% hits. HEK-293-SNCA-luc viability, GF-AFC fluorescence, 24 h;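 note: potency is the fitted concentration of half-maximal effect; 0% = DMSO-treated cells and -100% = medium-only wells without cells; nearly all actives have a fitted effect of over 30% in size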
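Cytotoxicity counterscreen: after 24 h compound treatment of genome-edited SNCA-luciferase HEK-293 cells, live-cell protease substrate GF-AFC read by fluorescence after 30 min; activity scaled between DMSO (0%) and medium-only (-100%), curves Hill-fitted.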
IP6K1 conf = confirmation of human IP6K1 inhibitors | Potency, µM (doses to about 49 µM), for inactives: at the top dose activity change, negative = inhibition, usual class: inhibitors | shares compounds with IP6K1 inhibitor | 1,200 compounds, 13% hits | AID 1645852 | recombinant IP6K1 kinase, ADP-Glo luminescence, 2 h; note: potency is the fitted concentration of half-maximal effect; nearly all actives have a fitted effect of over 65% in size
* = called active by the depositor; i = inactive; ? = inconclusive; nt = not tested or not shown; [ ] = dose if it differs, or a comment. Unless noted, calls come from the whole dose curve; as a rule, active = well fitted curve in the direction sought with a large enough effect; inconclusive = small, poorly fitted or top-dose-only effect, or another doubt; inactive = no such curve, though single readings can be large; an effect the other way counts as inactive or inconclusive. Unless noted, % is set by controls: 0 for no effect and ±100 for the full control effect.

SMILES | GPT2 inhibitor | IP6K1 inhibitor | SNCA expr inh | SNCA viab count | IP6K1 conf
NCc1cccc(-c2cc(C(F)(F)F)ccc2Cl)c1 | 3% | -7 | -4% | -14% | nt
COc1ccc(CNCc2c(C(=O)O)n(Cc3ccc(F)cc3)c3cc(C)ccc23)cc1OC | nt | 10 | 35% | -12% | nt
O=C(Cc1c[nH]c2ncc(-c3ccccc3)cc12)Nc1ccc(Cl)cc1 | -1%[88.5 µM] | -11 | -15%[87.6 µM] | -11%[87.6 µM] | nt
Cc1ccc(-n2c(C3CCN(C(=O)c4nn(C)c5ccccc45)CC3)n[nH]c2=O)cc1 | i | -11 | -1% | -2% | nt
Cc1cccc(C(=O)N2CCC(c3nc(C4CCOCC4)no3)C2)c1 (stereo not given) | i | 9 | 10% | -6% | nt
Cc1ccc(C(=O)Nc2ccc3oc(-c4cccnc4)nc3c2)c(Cl)c1 | nt | -30* | 20% | -1% | ?
CCOc1ccccc1C(=O)Nc1ccc(S(=O)(=O)Nc2ncccn2)cc1 | nt | 4 | 15% | 9% | nt
CC(C)[C@@](C)(O)[C@@H]1CN(c2nc(-c3[nH]nc4ncccc34)c(F)cc2Cl)CCN1 | -19% | -4 | nt | 30µM* | nt
CCC(O)C(=O)N1CCc2onc(-c3ccc(-c4ccccc4)cc3)c2C1 (stereo not given) | 4% | -47* | 45% | ? | ?
COc1cccc(CN2C[C@@H](Oc3ccccc3)C[C@H]2C(N)=O)c1 | -6% | 4 | -1% | 5% | nt
Cc1cc(=O)oc2c(C=O)c(O)ccc12 | i | -12 | nt | 2% | nt
CCOc1ccccc1NC(=O)c1cc2c(N3CCSCC3)nc(C)cn2n1 | -4% | 8 | 13% | 2% | nt
CCOc1ccc(C2C(C(=O)OC)=C(C)NC3=C2C(=O)c2ccccc23)cc1OC (stereo not given) | nt | -27* | 39% | ? | ?
CNC(=O)c1cc(C2CC2)nc2c1c(C1CCCN(C(=O)c3ccc(Cl)cc3)C1)nn2C (stereo not given) | nt | -12 | nt | nt | nt
O=C(NCc1ccccc1)C1CCCN(c2nccc(Nc3ccccc3F)n2)C1 (stereo not given) | -13% | 6 | -5% | 2%[12.5 µM] | nt
Oc1ccc(Nc2nc(-c3ccc(Cl)cc3)cs2)cc1 | ? | -32* | nt | -19% | ?
O=C(O)c1ccc(-c2c[nH]c3ncc(-c4ccccc4)cc23)cc1C1CCCC1 | i | nt | ? | 5% | ?
COc1ccc(C(=O)Nc2ccc(-c3cc4ccccc4oc3=O)c(C)c2)cc1Br | nt | -28* | 38% | 7% | ?
COc1cc2nc(-c3cc(F)ccc3O)nc(N[C@@H]3CNC[C@H]3C(C)(C)O)c2cc1OC | i | -62* | nt | ? | 3.3µM*
CCNC(=O)N[C@@H]1C=C[C@@H](c2c(C)nn(-c3ccc(C(F)(F)F)cc3)c2C)C1 | -25%[88.5 µM] | -14 | -45%[87.6 µM] | ? | nt
CC(C)c1ccc(CN2CC[C@@H]3OCC(=O)N(C(C)C)[C@H]3CC2)cc1 | -9%[88.5 µM] | -1 | -1%[87.6 µM] | -10%[87.6 µM] | nt
Cc1ccc(Nc2ccnc(N3CCCN([S+](=O)([O-])c4c(C)noc4C)C3)n2)cc1 | i | -18 | 109% | 3%[12.5 µM] | nt
Cc1cccc(C)c1-n1c(=O)c2cnc(Nc3ccc(N4CCN(C)CC4)cc3)nc2n2c3ccccc3nc12 | ? | 18 | nt | ? | nt
Cc1ccc(-c2ccccc2CN2CCN(C(=O)c3ccccc3Cl)CC2)cc1Cl | -13% | -7 | 3% | -3%[12.5 µM] | nt
COc1ccc(C(=O)Nc2nc3c(s2)C[C@@H]2[C@](C)(CO)[C@H](O)CC[C@@]2(C)[C@@H]3CC(=O)N2CCC(C)CC2)cc1 | -4% | -8 | -34% | ? | nt
SMILES | GPT2 inhibitor | IP6K1 inhibitor | SNCA expr inh | SNCA viab count | IP6K1 conf
COc1cccc(CNC(=O)c2ccc3nc(-c4ccccn4)oc3c2)c1 | -23% | 5 | 53% | 12% | nt
O=C(NCc1ccco1)c1ccc2c(c1)N(Cc1ccccc1)C(=O)c1ccccc1S2 | nt | -28* | ? | ? | ?
CCOC(=O)C[C@@H]1C[C@@H](C(C)C)[C@H](CNC(=O)c2ccc(F)cc2)C=C1C | 1%[88.5 µM] | 10 | ? | ? | nt
CCCc1nnc(C[C@@H]2C[C@@H](C(C)C)[C@H](CNc3cccnc3)C=C2C)o1 | 10µM* | -25* | 5%[87.6 µM] | 2%[87.6 µM] | -5%
COc1ccc(CCNC(=O)CS(=O)Cc2nc(-c3ccc(C)cc3)oc2C)cc1OC (stereo not given) | nt | -3 | -2% | -10% | nt
COc1ccc(CNC(=O)CSc2ncc3c(n2)-c2cc(Cl)ccc2N(Cc2ccccc2)S3(=O)=O)cc1 | nt | -27* | 25% | 4% | 9%
COc1ccccc1-c1cccc(C(=O)N2CCN(C(=O)c3ccccc3C)CC2)c1 | 2% | 1 | -9% | -25%[12.5 µM] | nt
COc1ccc2c(c1)C(CN1CCN(c3ccc4oc(C(=O)O)cc4c3Cl)CC1)=CC(C)(C)CO2 | nt | -74* | nt | nt | -12%
Cc1nc2cc(-c3cccc(F)c3)nn2c(C)c1CCC(=O)NC(C)c1ccccc1 (stereo not given) | nt | -25* | ? | ? | 1%
O=C(O)c1cccc(-c2n[nH]c3c2CC(=O)N(CCOc2ccccc2)C3)c1 | -13%[88.5 µM] | -12 | -10%[87.6 µM] | 12%[87.6 µM] | nt
O=C(C1CCCN(Cc2cccc(-c3cccs3)c2)C1)N1CCC(c2ccccc2)CC1 (stereo not given) | nt | 24 | nt | nt | nt
COCCn1c(CO)nnc1C1CC(NC(=O)C2(C)CCCC2)C1 (stereo not given) | -1%[11.5 µM] | -28* | 6% | -1% | -12%
Cc1ccc(Cl)cc1NC(=O)c1csnn1 | nt | -37* | -13% | -4% | ?
Cc1noc(-c2ccc(N3CCC(C)CC3)c([N+](=O)[O-])c2)n1 | nt | -36* | 90% | -7% | ?
COCC(=O)N[C@@H]1C[C@H](COC)[C@@H](O)[C@H]1O | i | 0 | 2%[87.6 µM] | 5%[87.6 µM] | nt
Cn1ncc2c(Nc3cccc(F)c3)ncnc21 | nt | -28* | 18% | 4% | ?
Cc1noc(C)c1[S+](=O)([O-])N1CCCC1C(=O)N1CCC(c2nc3ccncc3[nH]2)CC1 (stereo not given) | i | -31* | 34% | 2% | -14%
Cc1cnc(Nc2ccc(N3CCN(C)CC3)cc2)nc1Nc1cccc(S(=O)(=O)NC(C)(C)C)c1 | 19µM* | nt | 92% | ? | nt
CCOC(=O)N1CCC(Nc2ncncn2)CC1 | ? | -11 | -1% | -4% | nt
O=c1cc(-c2ccccc2)oc2ccccc12 | ? | -30* | 206% | 22% | ?
Nc1ccc(C(=O)O)c(O)c1 | -5% | -74* | 0%[25.6 µM] | -10%[23.9 µM] | 14%
O=C(CCc1ccc(CC2CCN(C(=O)c3cccs3)CC2)cc1)NC1CC1 | i | 24 | -17% | 2% | nt
COc1ccc(N2CCN(CC(O)COc3ccc(C(C)(C)C)cc3)CC2)cc1 (stereo not given) | nt | -29* | 3% | -6% | -9%
COCC(=O)NC1CCN(Cc2ccc(-c3ccccc3OC)cc2)C1 (stereo not given) | nt | 12 | nt | nt | nt
COc1ccc(CNC(=O)CN(c2ccc(OC)cc2)S(=O)(=O)c2c(C)[nH]c(=O)[nH]c2=O)cc1 | nt | -12 | 85% | 13% | nt

Screens from PubChem.
